In PubChem BioAssay (NCATS):
Inconclusive results are not listed. Activity calls are given as the source filed them. Unless noted, calls come from the whole dose curve; as a rule, active = well fitted cell-killing curve with a large enough effect; inconclusive = small, poorly fitted or top-dose-only effect; inactive = flat fitted curve, though single readings scatter.

Tests used:
[1] = Cell Viability - LYMP2-021 (AID 974);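 note: compound exposure lasts 24 hours at 37 °C; % is set by controls: 0 for no effect and ±100 for the full control effect; nearly all actives have a fitted effect of over 55% in size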
Procedure, shortened: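 Human lymphoblastoid LYMP2-021 cells, 2500/well in complete medium, treated 24 hours at 37 C. Intracellular ATP by CellTiter-Glo luminescence (30 min, RT); AC50 from Hill fits of concentration-response.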

[2] = Cell Viability - LYMP2-023 (AID 975);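 note: cellular ATP measured by luciferase luminescence as viability proxy; series mostly up to about 92 µM; plate controls were DMSO only for no effect and 92 µM tetraoctylammonium bromide control for full effect; nearly all actives have a fitted effect of over 55% in size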
Procedure, shortened: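 LYMP2-023 human lymphoblastoid cells, 2500/well, preincubated 5 hr at 37 C, then compound-treated 24 hr at 37 C in complete medium. CellTiter-Glo luminescence (ATP) after 30 min at room temperature; AC50 from Hill-equation fits; tetraoctylammonium bromide positive control.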

[3] = Cell Viability - LYMP2-025 (AID 976);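 note: series mostly up to about 92 µM; plate controls were DMSO only for no effect and tetraoctylammonium bromide control for full effect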
Procedure, shortened: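 Human lymphoblastoid LYMP2-025 cells, 2500/well, exposed 24 h at 37 C in complete medium in 1536-well qHTS. Viability as cellular ATP by CellTiter-Glo luminescence; AC50 from Hill fits of concentration-response data.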

[4] = Cell Viability - LYMP2-002 (AID 977);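 note: series mostly up to about 92 µM; compound exposure lasted 24 h at 37 °C; plate controls were DMSO only for no effect and 92 µM tetraoctylammonium bromide for full effect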
Procedure, shortened: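 Cytotoxicity is scored as concentration-dependent loss of cellular ATP in a human lymphoblastoid line after 24 hr compound treatment at 37 C. AC50 is obtained by modelling concentration-response data with the Hill equation.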

[5] = Cell Viability - LYMP2-006 (AID 978); note: series mostly up to about 92 µM; % is set by controls: 0 for no effect and ±100 for the full control effect; nearly all actives have a fitted effect of over 60% in size
Procedure, shortened: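 In this cytotoxicity screen, the human lymphoblastoid line grew in complete medium with test compounds for 24 hr at 37 C. Cellular ATP served as the viability signal.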

[6] = Cell Viability - LYMP2-007 (AID 979);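 note: cells exposed to compound for 24 h before reading; 0% = DMSO only and the negative end = 92 µM tetraoctylammonium bromide; nearly all actives have a fitted effect of over 60% in size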
Procedure, shortened: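 Human lymphoblastoid LYMP2-007 cells (2500/well) preincubated 5 h at 37 C, then treated 24 h at 37 C in complete medium. Viability by CellTiter-Glo ATP luminescence after 30 min at room temperature; AC50 from Hill fits.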

[7] = Cell Viability - LYMP2-008 (AID 980); note: % is set by controls: 0 for no effect and ±100 for the full control effect; nearly all actives have a fitted effect of over 60% in size
Procedure, shortened: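 LYMP2-008 lymphoblastoid cells (2500/well) plated 5 h, then treated 24 h at 37 C in complete medium. Viability read as intracellular ATP by CellTiter-Glo luminescence after 30 min at room temperature; AC50 from Hill fits.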

[8] = Cell Viability - LYMP2-010 (AID 981); note: % is set by controls: 0 for no effect and ±100 for the full control effect; nearly all actives have a fitted effect of over 55% in size
Procedure, shortened: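 Human lymphoblastoid LYMP2-010 cells (2500/well) treated 24 h at 37 C in complete medium; viability read as intracellular ATP by CellTiter-Glo luminescence. AC50 from Hill fits of concentration-response data; tetraoctylammonium bromide positive control.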

[9] = Cell Viability - LYMP2-012 (AID 982);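 note: cellular ATP by luciferase luminescence where a drop means cytotoxicity; cells exposed to compound for one day before reading; 0% = DMSO only and full loss = 92 µM tetraoctylammonium bromide; nearly all actives have a fitted effect of over 55% in size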
[10] = Cell Viability - LYMP2-014 (AID 983);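 note: series mostly up to about 92 µM; plate controls were DMSO only for no effect and 92 µM tetraoctylammonium bromide for full effect; nearly all actives have a fitted effect of over 50% in size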
Procedure, shortened: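 LYMP2-014 human lymphoblastoid cells, 2500/well, treated 24 h at 37 C in complete medium; viability by CellTiter-Glo ATP luminescence after 30 min at room temperature. AC50 from Hill fits of qHTS concentration-response; tetraoctylammonium bromide positive control.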

[11] = Cell Viability - LYMP2-016 (AID 984)
Procedure, shortened: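 Concentration-dependent ATP depletion measured in LYMP2-016 lymphoblastoid cells, 24 h, 37 C; luciferase-based luminescent detection; Hill-equation AC50.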

[12] = Cell Viability - LYMP2-018 (AID 985);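 note: compound exposure lasted 24 hr at 37 °C; plate controls were DMSO only for no effect and tetraoctylammonium bromide at 92 µM for full effect; nearly all actives have a fitted effect of over 50% in size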
Procedure, shortened: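 Human lymphoblastoid LYMP2-018 cells, 2500/well, settled 5 hr at 37 C then exposed to compound 24 hr at 37 C; intracellular ATP measured by CellTiter-Glo luminescence. AC50 from Hill-equation concentration-response fits.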

[13] = Cell Viability - LYMP2-020 (AID 986)
Procedure, shortened: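 Human lymphoblastoid LYMP2-020 cells (2500/well) preincubated 5 h at 37 C, then treated 24 h at 37 C. Viability measured as intracellular ATP by CellTiter-Glo luminescence after 30 min at room temperature; AC50 from Hill fits.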

[14] = Cell Viability - LYMP2-022 (AID 987)
Procedure, shortened: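 LYMP2-022 lymphoblastoid cells (2500/well, complete medium) were treated with compounds for 24 hours at 37 C; intracellular ATP was then read by CellTiter-Glo luminescence after 30 min at room temperature. AC50 values were derived from Hill-equation fits.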

[15] = Cell Viability - LYMP2-024 (AID 988);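 note: plate controls were DMSO only for no effect and 92 µM tetraoctylammonium bromide for full effect; nearly all actives have a fitted effect of over 60% in size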
Procedure, shortened: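 Human lymphoblastoid LYMP2-024 cells (2500/well) rested 5 hr, then treated with compound for 24 hr at 37 C in complete medium. Viability was measured as intracellular ATP by CellTiter-Glo luminescence. AC50 values came from Hill-equation fits.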

[16] = Cell Viability - LYMP2-026 (AID 989); note: % is set by controls: 0 for no effect and ±100 for the full control effect; nearly all actives have a fitted effect of over 50% in size
Procedure, shortened: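 Human lymphoblastoid LYMP2-026 cells, 2500/well, exposed to compound 24 h at 37 C in complete medium. Viability as intracellular ATP by CellTiter-Glo luminescence; AC50 from Hill fits of qHTS concentration-response.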

[17] = Cell Viability - LYMP1-002 - Assay at 24 hr (AID 993); note: % is set by controls: 0 for no effect and ±100 for the full control effect
Procedure, shortened: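 Human lymphoblastoid LYMP1-002 cells (2500/well) treated 24 h at 37 °C; viability as intracellular ATP by CellTiter-Glo luminescence. Tetraoctylammonium bromide as positive control; AC50 from Hill-equation fits of qHTS concentration-response.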

[18] = Cell Viability - LYMP1-002 - Assay at 40 hr (AID 994)
Procedure, shortened: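 LYMP1-002 human lymphoblastoid cells (2500/well, complete medium) were treated with compounds for 40 hr at 37 C. Intracellular ATP was measured by CellTiter-Glo luminescence, and AC50 values came from Hill-equation fits of concentration-response data; tetraoctylammonium bromide was the positive control.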

[19] = qHTS Assay for Identification of Small Molecule Inducers of Hypoxia Response (AID 2120; active = well fitted curve in the direction sought with a large enough effect in the signal ratio, with a control signal flat, not every such curve was filed as active; the % refers to the signal ratio; note: 0% is about no effect)
Procedure, shortened: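 HRE-bla ME-180 cells in Opti-MEM with 0.5% dialyzed FBS, pre-plated 4-5 h, then compound titration for 17 h at 37 degrees Celsius. CCF4 loaded 2.5 h at room temperature; 460/530 nm ratio gave %Activity and AC50 for induction.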

[20] = biological target: Bile acid receptor (Homo sapiens) (UniProt Q96RI1); assay: qHTS assay for small molecule antagonists of farnesoid X receptor signaling (AID 588526; calls by dose curve; note: % is set by controls: 0 for no effect and ±100 for the full control effect)
Sequence of Bile acid receptor (Homo sapiens) (Q96RI1 whole entry, looked up): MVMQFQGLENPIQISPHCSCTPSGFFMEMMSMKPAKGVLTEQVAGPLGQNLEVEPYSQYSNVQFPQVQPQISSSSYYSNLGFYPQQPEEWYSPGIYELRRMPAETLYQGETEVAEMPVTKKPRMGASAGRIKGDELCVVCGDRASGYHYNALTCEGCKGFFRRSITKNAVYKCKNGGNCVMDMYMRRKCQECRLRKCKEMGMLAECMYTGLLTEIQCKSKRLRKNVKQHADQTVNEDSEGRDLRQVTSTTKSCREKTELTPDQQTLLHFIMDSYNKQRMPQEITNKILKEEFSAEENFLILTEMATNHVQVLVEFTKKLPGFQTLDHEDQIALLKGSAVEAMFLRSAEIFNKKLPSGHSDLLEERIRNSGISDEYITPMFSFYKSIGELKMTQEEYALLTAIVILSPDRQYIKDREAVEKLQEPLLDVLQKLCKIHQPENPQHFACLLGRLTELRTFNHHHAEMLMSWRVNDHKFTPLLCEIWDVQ
Procedure, shortened: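 Beta-lactamase reporter antagonist mode: HEK293T FXR-UAS-bla cells, titrated compound, CDCA stimulation, 16 h 37 C, CCF4 dye 2 h RT. Data normalized to CDCA 50 uM and DMSO; Hill-fit IC50.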

[21] = biological target: Glucocorticoid receptor (Homo sapiens) (UniProt P04150); assay: qHTS assay for small molecule agonists of glucocorticoid receptor signaling (AID 588532; active = well fitted curve in the direction sought with a large enough effect in the signal ratio, with a control signal flat; the % refers to the signal ratio;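 note: 100% = dexamethasone at 0.1 µM and 0% = DMSO only wells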); details: HeLa MMTV-bla, beta-lactamase ratio, agonist, 18 h; hits give high values; percent of dexamethasone control, DMSO zero
Sequence of Glucocorticoid receptor (Homo sapiens) (P04150 whole entry, looked up): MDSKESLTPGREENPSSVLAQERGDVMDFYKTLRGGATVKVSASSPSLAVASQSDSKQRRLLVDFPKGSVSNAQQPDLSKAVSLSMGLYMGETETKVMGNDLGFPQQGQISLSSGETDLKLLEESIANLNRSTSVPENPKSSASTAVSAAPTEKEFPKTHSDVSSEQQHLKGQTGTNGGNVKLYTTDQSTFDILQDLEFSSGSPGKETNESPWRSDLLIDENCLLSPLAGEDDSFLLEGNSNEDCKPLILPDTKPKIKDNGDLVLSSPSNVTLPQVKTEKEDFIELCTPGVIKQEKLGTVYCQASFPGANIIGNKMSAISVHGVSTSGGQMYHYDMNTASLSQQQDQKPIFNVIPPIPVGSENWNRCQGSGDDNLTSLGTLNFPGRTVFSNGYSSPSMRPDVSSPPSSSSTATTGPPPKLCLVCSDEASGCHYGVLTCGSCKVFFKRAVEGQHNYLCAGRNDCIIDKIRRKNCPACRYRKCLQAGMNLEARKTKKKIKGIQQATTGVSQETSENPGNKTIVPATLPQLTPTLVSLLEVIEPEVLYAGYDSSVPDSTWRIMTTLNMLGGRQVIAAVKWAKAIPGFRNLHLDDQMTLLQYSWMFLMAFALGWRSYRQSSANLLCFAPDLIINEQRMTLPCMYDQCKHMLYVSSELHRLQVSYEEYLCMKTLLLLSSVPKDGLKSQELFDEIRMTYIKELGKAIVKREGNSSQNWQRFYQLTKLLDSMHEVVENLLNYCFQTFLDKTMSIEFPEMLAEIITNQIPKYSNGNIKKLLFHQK
Procedure, shortened: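 Agonist-mode qHTS: GRE-driven beta-lactamase in HeLa cells exposed 18 h to titrated compounds (up to 92 uM), then CCF4 ratio read after 2 h at RT; Hill-fitted EC50, efficacy relative to 0.1 uM dexamethasone.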

[22] = biological target: Glucocorticoid receptor (Homo sapiens) (UniProt P04150); assay: qHTS assay for small molecule antagonists of glucocorticoid receptor signaling (AID 588533; active = well fitted inhibition curve with a large enough effect in the signal ratio, with a control signal flat, not every such curve was filed as active; the % refers to the signal ratio;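 note: cells stimulated with 2 nM dexamethasone as agonist; % is set by controls: 0 for no effect and ±100 for the full control effect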)
Procedure, shortened: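 Antagonist-mode qHTS: compound titrations added to GRE-bla HeLa cells, then dexamethasone 2 nM final; 18 h, 37 C. CCF4 FRET fluorescence normalized to dexamethasone and DMSO; IC50 from Hill fit.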

O=C(/C=C/c1ccc(O)c(O)c1)O[C@@H](C(=O)O)[C@@H](OC(=O)/C=C/c1ccc(O)c(O)c1)C(=O)O
inactive: Potency [1] | Potency [2] | Potency [3] | Potency [4] | Potency [5] | Potency [6] | Potency [7] | Potency [8] | Potency [9] | Potency [10] | Potency [11] | Potency [12] | Potency [13] | Potency [14] | Potency [15] | Potency [16] | Potency [17] | Potency [18] | outcome [19] | outcome [20] | activation [21] 1.43% | Potency [22]
